From PubChem BioAssay (EPA / NIEHS) come the findings set out here.

Records with an inconclusive call do not appear. Some compounds were tested as several samples or in several runs, with calls that do not always agree. Active and inactive are the calls of the source. The calls were made as follows, unless noted: active = hit-call score of the fitted dose curve at least 0.9, where 1 is the maximum; inactive = score below 0.9.

The nature of assay [1]: CCTE_Mundy_HCI_Cortical_Synap_Neur_Matur_CellBodySpotCount: CCTE's Synaptogenesis and Neurite Maturation Assay in rat cortical cells for Cell Body Spot Count, Mundy Lab (AID 2284223). The method in brief: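 Chemicals were applied to AraC-treated rat primary cortical cells at DIV 7 and measured at DIV 12. Fixed cells were labelled for MAP2, synaptophysin and nuclei, and high-content imaging gave cell body synaptophysin spot counts per neuron relative to DMSO.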

A short description of assay [2]: CCTE_Mundy_HCI_hNP1_Pro_ResponderAvgInten: CCTE's Proliferation Assay in human neuroprogenitor cells, Mundy Lab (AID 2284224; active = hit-call score of the fitted dose curve at least 0.9, where 1 is the maximum). The method in brief:
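Proliferation read as average intensity of BrdU-positive cells, imaged at 26.25 h post-dosing: chemical exposure started after 40–44 h culture, BrdU during final 4 h, paraformaldehyde fixation. Positive-direction fit relative to DMSO.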

A short description of assay [3]: CCTE_Mundy_HCI_Cortical_NOG_NeuronCount: CCTE's Neurite Outgrowth Assay in rat cortical cells for Neuron Count, Mundy Lab (AID 2284236; active = hit-call score of the fitted dose curve at least 0.9, where 1 is the maximum;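 also: neurons counted by imaging betaIII-tubulin and Hoechst stained cortical cells; cells exposed to compound for about 48 hours before fixation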). In short, it runs like this: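 Read-out: neuron number by high-content imaging of betaIII-tubulin (Alexa Fluor-488) and Hoechst-labelled rat primary cortical cells.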
Assay [4] can be described thus: CCTE_Mundy_HCI_hNP1_Casp3_7: CCTE's Caspase-Glo 3/7 Assay in human neuroprogenitor cells for Apoptosis, Mundy Lab (AID 2284240). The method in brief: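 Luminescent caspase-3/7 readout, 26.5 h post-dose, in human neural progenitor cells from WA09 embryonic stem cells. Cells grew 40–44 h at 37 °C, 5% CO2 before chemical addition. Activity analysed as signal increase over DMSO baseline.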

Assay [5] in a line: CCTE_Mundy_HCI_hNP1_CellTiter: CCTE's Cell Titer-Glo 2 Assay in human neuroprogenitor cells for Viability, Mundy Lab (AID 2284241; active = hit-call score of the fitted dose curve at least 0.9, where 1 is the maximum;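 as to AC50: a hit is a drop in ATP luminescence versus DMSO meaning reduced viability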). The method in brief:
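Viability read as luminescent ATP content (CellTiter-Glo, 30 min room temperature) twenty-four hours after dosing, relative to DMSO. Cells: WA09-derived hNP1 neuroprogenitors on poly-L-ornithine/laminin, plated 40 to 44 hours before chemical.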
Background: Cellular ATP, detected with luciferase, serves as a proxy for viable cell number.

A short description of assay [6]: CCTE_Mundy_HCI_Cortical_NOG_BPCount: CCTE's Neurite Outgrowth Assay in rat cortical cells for Branch Point Count, Mundy Lab (AID 2284237).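 As to AC50: branch points counted about two days after chemical exposure.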 In short, it runs like this: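 Measured 50.33 h after dosing, this morphology endpoint uses rat primary cortical cultures labelled for betaIII-tubulin. Branch points are quantified by high-content imaging, with DMSO as negative control and baseline.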

A short description of assay [7]: TAMU_PeakParms_SingleDonor1434_QT: Texas A&M University (TAMU) 1.5-hr Human Induced Pluripotent Stem Cell (iPSC)-derived Cardiomyocytes Calcium (Ca+2) Flux Assay for Cardiotoxicity: QT (decay-rise ratio) (AID 2284235; active = hit-call score of the fitted dose curve at least 0.9, where 1 is the maximum). In short, it runs like this:
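Decay/rise ratio of calcium-flux fluorescence scored after 90 min exposure (37C) of donor 1434 iPSC cardiomyocytes to 0.2–100 uM (0.5% DMSO). Beat-cessation and severe-notch points removed; POD is EC05, a 5% rise over DMSO.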

Assay [8] is described as follows: UKN2_HCS_IMR90_cell_viability: Viability Assessment in the University of Konstanz (UKN) Leist Lab Neural Crest Cell Migration Assay in human induced IMR90 Pluripotent Stem Cells (UKN2) (AID 2284233).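 Also: cells exposed to compound for 24 h after a 24 h migration phase.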 In short, it runs like this:
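Viability read as calcein-AM fluorescence by high-content imaging, Hoechst co-stain, 30 min. Human iPSC (IMR90) neural crest cells had migrated 24 h into stopper-defined gaps before 24 h chemical exposure. Fitted bidirectionally relative to DMSO.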

Assay [9] is described as follows: UKN4_HCS_LUHMES_cell_viability: Viability Assessment in the University of Konstanz (UKN) Leist Lab Neurite Outgrowth Assay in human LUHMES cells (UKN4) (AID 2284232). The method in brief:
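Viability was read by high-content imaging of calcein-AM/H-33342-stained cells after 24 h toxicant exposure, staining included. Cells: human LUHMES on day 2 of dopaminergic differentiation, dosed shortly after attachment; DMSO baseline, bidirectional curve fitting.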

As usually defined, the AC50 is the concentration at which the activity in the assay is half-maximal.

As for `CCOC(=O)CC(SP(=S)(OC)OC)C(=O)OCC` (stereo not given), the call in assay [1], in assay [2], in [4] and in assay [5] was inactive. The results for the concentration at half-maximal activity (AC50) in assay [3], in assay [4] and in assay [5] were 23.9 µM (active), 84.5 µM (active) and 72.8 µM (active), respectively.
In the case of `COP(N)(=O)SC` (stereo not given), the result in [1], in assay [3], in assay [6], in assay [4] and in assay [5] was inactive.
Regarding `CNC(=O)ON=CC(C)(C)SC`, the call in assay [1], in assay [7], in assay [6], in assay [4] and in assay [5] was inactive.
Take `CO/C=C(/C(=O)OC)c1ccccc1Oc1cc(Oc2ccccc2C#N)ncn1`: the AC50 in assay [1] is 5.6 µM (active); in assay [3], 4.67 µM (active); in assay [6] it was 2.23 µM (active). The compound was called inactive in [8] and in assay [4].
For the compound `CCCCNC(=O)n1c(NC(=O)OC)nc2ccccc21`, the outcome in assay [1] and in assay [9] was inactive. The AC50 is 15 µM (active) in [8], 10.3 µM (active) in [6], 7.6 µM (active) in assay [4] and 10 µM (active) in assay [5].
With `C=CCC1=C(C)C(OC(=O)C2C(C=C(C)C)C2(C)C)CC1=O` (stereo not given), the compound was called inactive in [1], in assay [9], in assay [6], in assay [4] and in assay [5].
For the compound `COP(=S)(OC)Oc1nc(Cl)c(Cl)cc1Cl`, the call in assay [1], in assay [4] and in assay [5] was inactive. Further, the AC50 in assay [3] was 15 µM (active); in assay [6], 24.1 µM (active).
`COC(=O)N(OC)c1ccccc1COc1ccn(-c2ccc(Cl)cc2)n1`: the concentration at half-maximal activity (AC50) is 0.113 µM (active) in assay [1]; 81.5 µM (active) in assay [2]; 90.1 µM (active) in assay [8]; 0.143 µM (active) in assay [3]; 0.116 µM (active) in assay [6]; 33.5 µM (active) in assay [4]. The half-maximal activity concentration (AC50) in assay [5] is 50 µM (active).
Take `C=CC1(C)OC(=O)N(c2cc(Cl)cc(Cl)c2)C1=O` (stereo not given): the compound was called inactive in assay [1], in assay [2], in assay [8], in assay [3], in [6] and in assay [4]. For the same compound, the result in assay [5] was inactive.
Take `N#Cc1nn(-c2c(Cl)cc(C(F)(F)F)cc2Cl)c(N)c1S(=O)C(F)(F)F` (stereo not given): the call in assay [1], in assay [2], in assay [9], in assay [3], in [6] and in [4] was inactive. Moreover, the call in [5] was inactive. In addition, the AC50 in [8] is 40 µM (active).
